According to PubChem BioAssay AID1159580 (chemical genetic matrix, 2015):
“And” between values parts separate entries of the source, which are not always exact repeats. Identical values can stand only once. The campaign covered roughly 5,500 compounds. About 2,000 (36%) were called active. Inconclusive results (about 18%) are left out. Cut-off read from the data, not from the text of the source: active = normalized growth mostly below about 0.91 (no sharp cut-off); inconclusive = no clear call, values can overlap the other calls; inactive = mostly above about 0.92. This is one part of the list.

Test: chemical genetic growth profiling, strain panel (AID 1159580);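 note: tested at 20 µM; growth read once vehicle control cultures reached saturation at 30 °C; 1 = growth at the plate median or of vehicle wells; lower values mean less growth of the strain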
Conditions: S. cerevisiae deletion strains, growth OD
[1] = locus YBR229C, strain ROT2, stronger effect = lower value
[2] = locus YDL101C, strain DUN1, stronger effect = lower value
[3] = locus YDR150W, strain NUM1, stronger effect = lower value
[4] = locus YEL061C, strain CIN8, stronger effect = lower value
[5] = locus YGR078C, strain PAC10, stronger effect = lower value
[6] = locus YHR030C, strain SLT2, stronger effect = lower value
[7] = locus YJR043C, strain POL32, stronger effect = lower value
[8] = locus YKL190W, strain CNB1, stronger effect = lower value
[9] = locus YLR039C, strain RIC1, stronger effect = lower value
[10] = locus YLR262C, strain YPT6, stronger effect = lower value
[11] = locus YMR263W, strain SAP30, stronger effect = lower value
[12] = locus YNL153C, strain GIM3, stronger effect = lower value
[13] = locus YPL055C, strain LGE1, stronger effect = lower value

Measured: normalized growth

CC(C)N(Cc1ccc(N(C)C)cc1)S(=O)(=O)c1cc(Cl)c(Cl)cc1Cl
inactive: locus YAL013W, strain DEP1, stronger effect = lower value 1 | [1] 1.01 | [2] 1.03 | locus YDL134C, strain PPH21, stronger effect = lower value 1.01 | [3] 1.01 | [4] 0.986 | [5] 1.02 | [6] 1.07 | locus YHR087W, strain rtc3, stronger effect = lower value 1 | [7] 1.01 | locus YJR075W, strain HOC1, stronger effect = lower value 1.02 | [8] 1.01 | [9] 1.01 | locus YLR058C, strain SHM2 (second series), stronger effect = lower value 1 | locus YLR085C, strain ARP6, stronger effect = lower value 1.06 | [10] 0.999 | locus YML094W, strain GIM5, stronger effect = lower value 1.02 | locus YMR219W, strain ESC1, stronger effect = lower value 1 | [11] 1.02 | locus YNL128W, strain TEP1, stronger effect = lower value 1.02 | [12] 1.03 | locus YNL298W, strain CLA4 (second series), stronger effect = lower value 1.03 | locus YNL322C, strain KRE1, stronger effect = lower value 1.01 | locus YNR030W, strain Alg12, stronger effect = lower value 1.04 | locus YOL006C, strain TOP1, stronger effect = lower value 1.08 | [13] 1 | locus YPL241C, strain CIN2, stronger effect = lower value 1.04 | locus YPR135W, strain CTF4, stronger effect = lower value 1.1

CC(=O)c1c(O)c(C)c(O)c2c1OC1=CC(=O)C(C(C)=O)C(=O)C12C (stereo not drawn)
active: locus YAL021C, strain ccr4, stronger effect = lower value 0.816 | locus YAL026C, strain drs2, stronger effect = lower value 0.812 | locus YBR009C, strain hhf1, stronger effect = lower value 0.739 | locus YCL011C, strain gbp2, stronger effect = lower value 0.672 | locus YCL061C, strain MRC1, stronger effect = lower value 0.858 | locus YCR088W, strain abp1, stronger effect = lower value 0.872 | locus YDL185W, strain tfp1, stronger effect = lower value 0.506 | locus YDL192W, strain arf1, stronger effect = lower value 0.852 | locus YDR101C, strain arx1, stronger effect = lower value 0.89 | locus YDR159W, strain sac3, stronger effect = lower value 0.762 | locus YDR195W, strain ref2 0.799 | locus YDR335W, strain msn5, stronger effect = lower value 0.752 | locus YDR392W, strain spt3, stronger effect = lower value 0.526 | locus YDR502C, strain sam2, stronger effect = lower value 0.853 | locus YEL003W, strain gim4, stronger effect = lower value 0.787 | locus YEL061C, strain CIN8 (second series), stronger effect = lower value 0.895 | locus YER015W, strain faa2, stronger effect = lower value 0.912 | locus YGL078C, strain dbp3, stronger effect = lower value 0.567 | locus YGL086W, strain mad1, stronger effect = lower value 0.909 | locus YGL253W, strain hxk2, stronger effect = lower value 0.892 | locus YHR079C, strain IRE1, stronger effect = lower value 0.133 | locus YHR142W, strain chs7, stronger effect = lower value 0.82 | locus YIL125W, strain kgd1, stronger effect = lower value 0.365 | locus YJL092W, strain hpr5, stronger effect = lower value 0.908 | locus YJL129C, strain trk1, stronger effect = lower value 0.684 | locus YJL164C, strain tpk1, stronger effect = lower value 0.84 | locus YJR066W, strain TOR1, stronger effect = lower value 0.465 | locus YKL009W, strain mrt4, stronger effect = lower value 0.387 | locus YKL085W, strain MDH1 (second series), stronger effect = lower value 0.275 | locus YKL085W, strain MDH1, stronger effect = lower value 0.275 | locus YKR001C, strain vps1, stronger effect = lower value 0.813 | locus YLL026W, stronger effect = lower value 0.925 | locus YLR027C, strain aat2, stronger effect = lower value 0.796 | locus YLR113W, strain HOG1, stronger effect = lower value 0.186 | locus YLR221C, strain rsa3, stronger effect = lower value 0.781 | locus YLR258W, strain gsy2, stronger effect = lower value 0.889 | locus YLR262C, strain YPT6 (second series), stronger effect = lower value 0.723 | locus YLR370C, strain arc18, stronger effect = lower value 0.9 | locus YLR418C, strain cdc73, stronger effect = lower value 0.694 | locus YML120C, strain ndi1, stronger effect = lower value 0.439 | locus YMR058W, strain fet3, stronger effect = lower value 0.834 | locus YMR125W, strain sto1, stronger effect = lower value 0.875 | locus YMR129W, stronger effect = lower value 0.911 | locus YMR205C, strain PFK2, stronger effect = lower value 0.759 | locus YMR231W, strain pep5, stronger effect = lower value 0.169 | locus YNL071W, strain lat1, stronger effect = lower value 0.907 | locus YNL183C, strain NPR1, stronger effect = lower value 0.693 | locus YNL209W, strain ssb2, stronger effect = lower value 0.924 | locus YNL250W, strain rad50, stronger effect = lower value 0.328 | locus YNL271C, strain bni1, stronger effect = lower value 0.773 | locus YNL298W, strain CLA4, stronger effect = lower value 0.332 | locus YNL322C, strain KRE1 (second series), stronger effect = lower value 0.83 | locus YNR052C, strain pop2, stronger effect = lower value 0.876 | locus YOR001W, strain rrp6, stronger effect = lower value 0.672 | locus YOR083W, strain WHI5, stronger effect = lower value 0.859 | locus YOR106W, strain vam3, stronger effect = lower value 0.254 | locus YOR144C, strain elg1, stronger effect = lower value 0.898 | locus YOR184W, strain ser1, stronger effect = lower value 0.723 | locus YOR231W, strain MKK1, stronger effect = lower value 0.127 | locus YOR265W, strain rbl2, stronger effect = lower value 0.928 | locus YOR290C, strain snf2, stronger effect = lower value 0.644 | locus YPL078C, strain atp4, stronger effect = lower value 0.873 | locus YPL240C, strain hsp82, stronger effect = lower value 0.894 | locus YPL256C, strain CLN2, stronger effect = lower value 0.189 | locus YPR141C, strain kar3, stronger effect = lower value 0.888 | strain wtn01, stronger effect = lower value 0.841
inactive: locus YAL030W, strain snc1, stronger effect = lower value 0.938 | locus YBL061C, strain skt5, stronger effect = lower value 0.966 | locus YBR021W, strain FUR4, stronger effect = lower value 1.01 | locus YBR023C, strain chs3, stronger effect = lower value 0.978 | locus YBR171W, strain sec66, stronger effect = lower value 0.933 | [1] 1.01 | locus YBR231C, strain swc5, stronger effect = lower value 0.963 | locus YBR279W, strain paf1, stronger effect = lower value 1.01 | locus YCL016C, strain dcc1, stronger effect = lower value 0.987 | locus YCL029C, strain bik1, stronger effect = lower value 0.976 | locus YCL069W, strain vba3, stronger effect = lower value 0.957 | locus YDL005C, strain med2, stronger effect = lower value 0.985 | locus YDL035C, strain GPR1, stronger effect = lower value 1.01 | locus YDL040C, strain nat1, stronger effect = lower value 0.991 | locus YDL074C, strain BRE1, stronger effect = lower value 0.987 | [2] 1.01 | locus YDR001C, strain nth1, stronger effect = lower value 0.96 | locus YDR069C, strain doa4, stronger effect = lower value 0.98 | locus YDR137W, strain rgp1, stronger effect = lower value 0.972 | [3] 1.01 | locus YDR162C, strain NBP2, stronger effect = lower value 1.03 | locus YDR297W, strain sur2, stronger effect = lower value 0.962 | locus YDR318W, strain mcm21, stronger effect = lower value 0.981 | locus YDR334W, strain swr1, stronger effect = lower value 0.953 | locus YDR388W, stronger effect = lower value 0.976 | locus YEL037C, strain rad23, stronger effect = lower value 0.948 | [4] 1.01 | locus YER016W, strain bim1, stronger effect = lower value 1 | locus YER110C, stronger effect = lower value 0.988 | locus YER111C, strain swi4, stronger effect = lower value 0.919 | locus YER155C, strain BEM2 (second series), stronger effect = lower value 0.868 | locus YER155C, strain BEM2, stronger effect = lower value 1.01 | locus YER167W, strain BCK2, stronger effect = lower value 1.01 | locus YFR010W, strain ubp6, stronger effect = lower value 0.901 | locus YGL167C, strain pmr1, stronger effect = lower value 1.01 | locus YGL173C, strain kem1, stronger effect = lower value 0.992 | locus YGL227W, strain vid30, stronger effect = lower value 0.946 | locus YGL240W, strain doc1, stronger effect = lower value 0.894 | locus YGL248W, strain PDE1, stronger effect = lower value 1.02 | [5] 1.02 | locus YGR135W, strain pre9, stronger effect = lower value 0.946 | locus YGR252W, strain gcn5, stronger effect = lower value 0.945 | locus YHR013C, strain ard1, stronger effect = lower value 1 | locus YHR027C, strain rpn1, stronger effect = lower value 0.983 | locus YHR079C, strain IRE1 (second series), stronger effect = lower value 0.986 | locus YHR094C, strain hxt1, stronger effect = lower value 0.984 | locus YHR129C, strain ARP1, stronger effect = lower value 1.02 | locus YHR200W, strain rpn10, stronger effect = lower value 0.932 | locus YIL066C, strain RNR3, stronger effect = lower value 1.02 | locus YIL073C, strain SPO22, stronger effect = lower value 1.03 | locus YIR030C, strain dcg1, stronger effect = lower value 0.975 | locus YJL095W, strain BCK1 (second series), stronger effect = lower value 0.964 | locus YJL115W, strain asf1, stronger effect = lower value 0.947 | locus YJL134W, strain LCB3, stronger effect = lower value 1.01 | locus YJL154C, strain vps35, stronger effect = lower value 0.979 | locus YJL166W, strain qcr8, stronger effect = lower value 0.913 | locus YJL168C, strain set2, stronger effect = lower value 0.972 | locus YJL187C, strain SWE1 (second series), stronger effect = lower value 1.01 | locus YJL187C, strain SWE1, stronger effect = lower value 0.972 | [7] 1.01 | locus YKL068W, stronger effect = lower value 1.01 | locus YKL160W, strain elf1, stronger effect = lower value 0.977 | [8] 1.01 | locus YKR026C, strain gcn3, stronger effect = lower value 0.938 | locus YKR091W, strain srl3, stronger effect = lower value 0.942 | locus YLL001W, strain dnm1, stronger effect = lower value 0.933 | locus YLL041C, strain sdh2, stronger effect = lower value 0.936 | [9] 1.01 | locus YLR058C, strain SHM2, stronger effect = lower value 1.01 | locus YLR102C, strain apc9, stronger effect = lower value 0.99 | [10] 1.03 | locus YLR268W, strain sec22, stronger effect = lower value 0.932 | locus YLR320W, strain mms22, stronger effect = lower value 0.907 | locus YLR330W, strain CHS5, stronger effect = lower value 1.01 | locus YLR342W, strain FKS1 (second series), stronger effect = lower value 0.946 | locus YLR342W, strain FKS1, stronger effect = lower value 0.93 | locus YLR357W, strain rsc2, stronger effect = lower value 0.886 | locus YLR371W, strain rom2, stronger effect = lower value 0.998 | locus YLR384C, strain iki3, stronger effect = lower value 0.957 | locus YML016C, strain PPZ1, stronger effect = lower value 1.01 | locus YML032C, strain rad52, stronger effect = lower value 0.953 | locus YML124C, strain tub3, stronger effect = lower value 0.96 | locus YMR078C, strain ctf18, stronger effect = lower value 0.976 | locus YMR223W, strain ubp8, stronger effect = lower value 0.958 | [11] 1.01 | locus YMR307W, strain GAS1, stronger effect = lower value 0.956 | locus YNL067W, strain RPL9B, stronger effect = lower value 1.02 | [12] 1.01 | locus YNL233W, strain BNI4, stronger effect = lower value 1.03 | locus YNL248C, strain rpa49, stronger effect = lower value 0.925 | locus YNL307C, strain MCK1, stronger effect = lower value 0.971 | locus YNR049C, strain mso1, stronger effect = lower value 0.962 | locus YOL012C, strain htz1 1.07 | locus YOL147C, strain pex11, stronger effect = lower value 0.968 | locus YOR061W, strain CKA2, stronger effect = lower value 1.02 | locus YOR069W, strain VPS5, stronger effect = lower value 1.01 | locus YOR070C, strain gyp1, stronger effect = lower value 0.966 | locus YOR080W, strain dia2, stronger effect = lower value 0.975 | locus YOR136W, strain idh2, stronger effect = lower value 0.976 | locus YOR270C, strain vph1, stronger effect = lower value 1.08 | locus YOR316C, strain cot1, stronger effect = lower value 0.989 | locus YPL051W, strain arl3, stronger effect = lower value 0.938 | [13] 0.999 | locus YPL106C, strain sse1, stronger effect = lower value 0.86 | locus YPR119W, strain clb2, stronger effect = lower value 0.964 | locus YPR163C, strain tif3, stronger effect = lower value 0.968 | locus YPR167C, strain met16, stronger effect = lower value 0.944
1.01 (inactive) and 0.142 (active): [6]
1.03 (inactive) and 0.13 (active): locus YJL095W, strain BCK1, stronger effect = lower value
